The whole screen tested about 52,000 compounds, of which about 4,300 (8.3%) were called active. Cut-off read from the data, not from the text of the source: active = survival mostly below about 52% (no sharp cut-off); inactive = mostly above about 56%. The list comes from a sample in which actives are over-represented; it also holds similar structures and randomly drawn compounds.
Test system: DeltatarO mutant
Test: S. aureus survival, RN4220 and DeltatarO strains – OD600, teichoic acid synthesis inhibitors, primary screen (AID 463173)
Settings: S. aureus RN4220 wild type/DeltatarO growth, OD600, 18 h, hits give low values, screened at 18.75 µg/mL (by protocol)

Row | SMILES | survival
1 | CCc1c(C)nc2nncn2c1NCc1ccccc1 | 85% (inactive)
2 | CCCCn1c(=N)n(CCCOc2ccc(F)cc2)c2ccccc21 | 48% (inactive)
3 | CN(C)c1ccc(CNC(=O)c2cc3cc(S(=O)(=O)N4CCCCC4)ccc3n2C)cc1 | 8% (active)
4 | Cc1cccc(OCC(=O)Nc2ccc3oc(-c4ccccc4F)nc3c2)c1 | 57% (inactive)
5 | Cc1ccc(S(=O)(=O)c2c(Nc3ccc(C)c(C)c3)sc(C(=O)c3ccc4c(c3)OCO4)c2N)cc1 | 125% (inactive)
6 | CCN1CCN(c2cc(C)c3cc(NC(=O)c4cc(Cl)ccc4OC)ccc3n2)CC1 | 8% (active)
7 | CCC(=O)N1c2ccccc2CC1C(=O)NCCc1ccc(C)cc1 (centres undefined) | 75% (inactive)
8 | CS(=O)(=O)c1ncc(Cl)c(C(=O)Nc2c(C(=O)Nc3ccccc3)oc3ccccc23)n1 | 55% (inactive)
9 | COc1cc2c(cc1OC)C(c1cccc(Cl)c1)CC(=O)N2 (centres undefined) | 63% (inactive)
10 | O=C(Cn1c(=O)n(-c2ccc(Cl)cc2)c(=O)c2c3c(sc21)CCCCC3)Nc1cccc(Cl)c1 | 84% (inactive)
11 | Cc1oc2c(cc(NS(=O)(=O)c3ccc(Cl)cc3)c3ccccc32)c1C(=O)OCc1ccccc1 | 52% (inactive)
12 | O=C(Nc1ccc2oc(-c3ccc(Br)cc3)nc2c1)c1cc2ccccc2o1 | 55% (inactive)
13 | COc1cccc(CNC(=O)Cn2c(SCC(=O)Nc3ccc(F)cc3)nc3ccccc32)c1 | 8% (active)
14 | O=C(COc1ccccc1Cl)Nc1ccc(-c2nc3ccccc3s2)cc1 | 52% (inactive)
15 | CCc1cc2c(cc(C(=O)OC)n2Cc2nc(-c3ccc(C)cc3)oc2C)s1 | 26% (active)
16 | COc1ccccc1NC(=O)CC(C)n1nc(C)cc1C (centres undefined) | 67% (inactive)
17 | CCc1ccccc1-n1nnc(-c2nsc(NC(=O)c3ccc(C)c(C)c3)n2)c1C | 130% (inactive)
18 | CCOc1ccc2[nH]c(=O)c(CN(Cc3ccccc3OC)C(=O)N3CCCC3)cc2c1 | 96% (inactive)
19 | COc1ccc(Br)cc1CNC(=O)c1cnc2sc(N3CCC(C)CC3)nn2c1=O | 78% (inactive)
20 | Cc1ccc(C)c(NC(=O)c2nc(S(C)(=O)=O)ncc2N(Cc2ccc(C(C)(C)C)cc2)Cc2ccco2)c1 | 55% (active)

Row | SMILES | survival
21 | Cc1ccc(-n2c(=O)[nH]c3cc(C(=O)NCc4ccccc4)ccc3c2=O)cc1 | 102% (inactive)
22 | O=C(COc1ccc(S(=O)(=O)NC2CCCCC2)cc1Cl)NCc1ccccn1 | 104% (inactive)
23 | Cc1ccc(C)c(N2CCN(CCCNC(=O)Cn3ncc4c([nH]c5ccccc54)c3=O)CC2)c1 | 94% (inactive)
24 | CCOc1ccc(Nc2c(S(=O)(=O)c3ccc(Cl)cc3)cnc3ccc(OC)cc23)cc1 | 67% (inactive)
25 | CCCSc1nc2sc3c(c2c(=O)n1-c1ccc(C)cc1)CCCC3 | 8% (active)
26 | CCOC(=O)COc1ccccc1C1C(C(=O)OC)=C(C)NC2=C1C(=O)c1ccccc12 (centres undefined) | 39% (active)
27 | COC(=O)c1cc2oc(C)cc2n1CC(=O)Nc1ccc(OC)c(OC)c1 | 131% (inactive)
28 | Cc1cc(C)c(NS(=O)(=O)c2ccc(-c3coc(C)n3)cc2)c(C)c1 | 94% (inactive)
29 | CCc1cccc(C)c1NS(=O)(=O)c1ccc2c(c1)CC(C)N2C(=O)C1CC1 (centres undefined) | 88% (inactive)
30 | Cc1cc2c(cc3c(SCc4cccc(Cl)c4)nnc(C)n32)o1 | 56% (inactive)
31 | Cc1nn(C(=O)c2ccc(Cl)cc2)c(C)c1S(=O)(=O)N1CCCCCC1 | 80% (inactive)
32 | COc1cc2c(cc1NC(=O)C(C)Oc1ccccc1)oc1ccccc12 (centres undefined) | -1% (active)
33 | O=C(COc1ccc(Br)cc1)N/N=C1\SCC(=O)N1c1ccc(F)cc1 | 95% (inactive)
34 | O=C(Nc1ccc(S(=O)(=O)N(Cc2ccccc2)c2ccccc2)cc1)c1ccccc1F | 58% (inactive)
35 | Cc1cc(C(=O)NCc2ccccc2Cl)c2c(C)nn(-c3cccc(F)c3)c2n1 | 68% (inactive)
36 | Cc1cc(C)c(NC(=O)Cn2nnc(C(=O)Nc3ccc(F)cc3F)c2N)c(C)c1 | 81% (inactive)
37 | COC(=O)c1ccccc1NC(=O)CCC(=O)N1CCOc2ccccc21 | 65% (inactive)
38 | COc1cc(C2Nc3c(C)cc(C)cc3-c3cc(C)nn32)cc(OC)c1O (centres undefined) | 131% (inactive)
39 | CCN1c2ccccc2-c2nc(SCC(=O)Nc3cc(F)ccc3F)ncc2S1(=O)=O | 118% (inactive)
40 | Cc1ccc(NC(=O)CSc2nnc3scc(-c4ccc(Cl)cc4)n23)cc1 | 49% (inactive)

Row | SMILES | survival
41 | COc1ccccc1Nc1ncnc2c1nc1n2CCCCC1 | 128% (inactive)
42 | CCOC(=O)c1cnc2c(C)cc(C)cc2c1NCCc1ccc(OC)c(OC)c1 | 66% (inactive)
43 | COCc1cc(C)nc2c1C(=O)NC(c1ccc(Br)cc1)N2Cc1ccccc1 (centres undefined) | 69% (inactive)
44 | Cc1ccc(NC(=O)CSc2nc(C)c(Cc3ccccc3)c(=O)[nH]2)cc1 | 48% (inactive)
45 | COc1ccc(OC)c(CCNc2nc3ccccc3c3nc(-c4cccnc4)nn23)c1 | 112% (inactive)
46 | COC(=O)c1cc(NC(=O)c2ccc(-c3ccc(Cl)cc3Cl)o2)cc(C(=O)OC)c1 | 53% (inactive)
47 | Cc1cc(NC(=O)CN2CCC(O)CC2)nc2c1c(=O)oc1ccccc12 | 83% (inactive)
48 | CCc1nnc2c3ccccc3nc(Nc3ccc(C(C)=O)cc3)n12 | 78% (inactive)
49 | CCN(c1cccc(C)c1)S(=O)(=O)c1nnc(NC(=O)C2CCCCC2)s1 | 71% (inactive)
50 | Cc1ccc(SCc2nc(-c3ccc(C(=O)NCCc4ccc(Cl)cc4)cc3)oc2C)cc1 | -2% (active)
51 | Cc1nnc(NC(=O)c2ccccc2)s1 | 71% (inactive)
52 | Cc1sc2nc(CN3CCN(C(=O)c4ccco4)CC3)n(C(=O)c3ccco3)c(=O)c2c1C | 86% (inactive)
53 | CCCC(=O)Nc1nnc(S(=O)(=O)N2CCCCCC2)s1 | 91% (inactive)
54 | COC(=O)c1ccc(NC(=O)c2c(-c3ccccc3)c(-c3ccccc3)nn(C)c2=O)cc1 | 58% (inactive)
55 | Cc1ccc(CCNC(=O)CSCc2nc(-c3ccc(C)cc3)oc2C)cc1 | 26% (active)
56 | Cc1ccc(NC(=O)Cn2c(=O)n(CCCCC(=O)NCc3ccccc3Cl)c(=O)c3ccccc32)cc1 | 83% (inactive)
57 | COc1ccc(CNC(=O)CCC(=O)N2CC3CCCN3c3ccccc32)cc1 (centres undefined) | 71% (inactive)
58 | Cc1ccc(NC(=O)c2ccc(CNS(=O)(=O)c3ccc4c(c3)C(C)(C)C(=O)N4C)cc2)cc1C | 62% (inactive)
59 | Cc1oc2c(c1C(=O)Nc1ccc(OC(F)(F)F)cc1)C1=NCCN1C=N2 | 80% (inactive)

Reference: PubChem BioAssay AID463173 (ICCB-Longwood Screening Facility, Harvard Medical School, 2010)
